{"source": "PubChem BioAssay AID431", "about": "(Sanford-Burnham Center for Chemical Genomics, 2006)", "note": "About 1,100 (1.7%) of roughly 63,000 compounds were called active. The full list was thinned out, with actives kept by preference. Results with a measured potency or affinity are listed apart. A number with no mark means an inactive call.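 The calls were made as follows: active = compounds whose percent cytotoxicity in the single-dose primary screen, scaled between solvent and toxic-drug controls, exceeds 50; inactive = the rest.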"}
{"test": "cytotoxicity in KRAS-transformed pancreatic duct cells, primary screen, cell-based, fluorescence, HTS (AID 431);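 also: 0% = DMSO solvent wells and 100% = doxorubicin-treated wells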", "details": "HPDE-C7K KRASV12 cells, Alamar Blue viability, 48 h; at 10 µM; stronger effect = higher value"}
{"compound": "COC(=O)COc1ccc(NC(=O)C2CCCO2)cc1", "note": "(stereo not given)", "cytotoxicity": "-3%"}
{"compound": "Cc1ccc(Cl)cc1NC(=O)c1ocnc1C", "cytotoxicity": "0.3%"}
{"compound": "COc1cccc(NC(=O)c2oc3ccccc3c2NC(=O)C(C)(C)C)c1", "cytotoxicity": "17.5%"}
{"compound": "O=C(COc1cc(Cl)ccc1Cl)Nc1nnc(CC(=O)N2CCOCC2)s1", "cytotoxicity": "-20%"}
{"compound": "C=C(C)COc1ccc(-c2nc(N)nc(C)c2Oc2ccccc2OC)c(O)c1", "cytotoxicity": "1.4%"}
{"compound": "Cc1ccccc1NC(=O)N1CCCC(c2nc(-c3ccc(C(C)C)cc3)no2)C1", "note": "(stereo not given)", "cytotoxicity": "28.5%"}
{"compound": "CCCN(C#N)c1nc(NCC)nc(NC(C)C)n1", "cytotoxicity": "-9.4%"}
{"compound": "CNC(=O)C1CC(=O)N(Cc2ccc3c(c2)OCO3)C(=Nc2ccc(F)cc2)S1", "note": "(stereo not given)", "cytotoxicity": "-2.3%"}
{"compound": "CCOc1cc(CNc2ncnc3nc[nH]c23)ccc1OC", "cytotoxicity": "6.5%"}
{"compound": "COc1ccc(-c2cc(C(=O)N3CCN(C(c4ccccc4)c4ccccc4)CC3)no2)cc1", "cytotoxicity": "2.7%"}
{"compound": "CN=CC1=C(O)c2ccccc2C1=O", "cytotoxicity": "-1.7%"}
{"compound": "CCC(CC)C1C(C#N)=C(N)Oc2n[nH]c(C)c21", "note": "(stereo not given)", "cytotoxicity": "56.7% (active)"}
{"compound": "O=C(Nc1ccc(Cl)cc1)c1cc2nc(-c3ccco3)cc(C(F)(F)F)n2n1", "cytotoxicity": "69.4% (active)"}
{"compound": "COc1ccc(-c2[nH]ncc2-c2cnn(-c3ccccc3)c2)c(O)c1", "cytotoxicity": "2.7%"}
{"compound": "O=C(CCN1CCN(CCC(=O)c2ccccc2)CC1)c1ccccc1", "cytotoxicity": "-9.4%"}
{"compound": "COC(=O)c1ccc(-c2nc3ccccc3o2)cc1", "cytotoxicity": "-20.7%"}
{"compound": "COc1ccc2c(c1)C(=O)CC(c1ccccc1F)O2", "note": "(stereo not given)", "cytotoxicity": "7.5%"}
{"compound": "O=C(c1ccc(COc2ccccc2Cl)o1)N1CCN(Cc2ccc3c(c2)OCO3)CC1", "cytotoxicity": "65.1% (active)"}
{"compound": "CCn1c(=O)c(C(=O)NCCCO)c(O)c2ccccc21", "cytotoxicity": "70.7% (active)"}
{"compound": "CCCCc1ccc(NC(=O)COCC)cc1", "cytotoxicity": "-2.8%"}
{"compound": "CCc1[nH]nc2c1C(c1cccnc1)C(C#N)=C(N)O2", "note": "(stereo not given)", "cytotoxicity": "5.8%"}
{"compound": "c1ccc2c(c1)C(=NCC1CCCO1)NC2=NCC1CCCO1", "note": "(stereo not given)", "cytotoxicity": "8.3%"}
{"compound": "CCN(CC)C(=O)Oc1ccc2c(=O)c(-c3ccc(OC)cc3)c(C)oc2c1", "cytotoxicity": "4.7%"}
{"compound": "CCOC(=O)c1ccc(Oc2nc(SC)nc(N(C)C)n2)cc1", "cytotoxicity": "-21.1%"}
{"compound": "CCC(c1nnnn1C1CCCCC1)N1CCN(C2CCCC2)CC1", "note": "(stereo not given)", "cytotoxicity": "3.5%"}
{"compound": "CN1CCN(C(=O)c2cc3c(n(-c4ccccc4)c2=O)CC(C)(C)CC3=O)CC1", "cytotoxicity": "-5%"}
{"compound": "CCOc1cc(C)c(Cl)cc1S(=O)(=O)n1nnc2ccccc21", "cytotoxicity": "52.2% (active)"}
{"compound": "Cc1ccc(C)c(Cn2c(=O)n(CCC(=O)NCc3ccco3)c(=O)c3ccccc32)c1", "cytotoxicity": "3%"}
{"compound": "Cc1ccc2cc(CN(Cc3ccc(F)cc3)Cc3nnnn3C3CCCC3)c(=O)[nH]c2c1", "cytotoxicity": "31.6%"}
{"compound": "Cc1ccc(-c2nn3c(C)nnc3s2)cc1NC(=O)c1ccc(Br)o1", "cytotoxicity": "-0.3%"}
{"compound": "N=c1c2c(-c3ccccc3)c(-c3ccccc3)oc2ncn1CCN1CCOCC1", "cytotoxicity": "33.6%"}
{"compound": "COc1ccc(S(=O)(=O)n2nc(OC(=O)c3ccc(C)cc3)cc2N)cc1", "cytotoxicity": "-7.7%"}
{"compound": "COc1ccc(CCNC(=O)c2nonc2N)cc1OC", "cytotoxicity": "0.1%"}
{"compound": "COc1ccc(-c2cc(C(F)(F)F)nc(SCC(=O)Nc3cc(C)on3)n2)cc1", "cytotoxicity": "-11.8%"}
{"compound": "COc1cccc(CCC(=O)O)c1OC", "cytotoxicity": "-7%"}
{"compound": "COc1ccc(N2CCN(c3ncnc4c3cnn4-c3ccc(C)cc3C)CC2)cc1", "cytotoxicity": "-12.5%"}
{"compound": "Clc1ccc(Cn2ncc3c(NCc4ccco4)ncnc32)c(Cl)c1", "cytotoxicity": "60.9% (active)"}
{"compound": "Cc1nc(NCCCN2CCOCC2)c2oc3ccccc3c2n1", "cytotoxicity": "6.7%"}
{"compound": "Cc1[nH]nc(-c2ccc(O)cc2O)c1Oc1ccccc1", "cytotoxicity": "63.9% (active)"}
{"compound": "CCSc1nnc(NC(=O)c2ccc(C)o2)s1", "cytotoxicity": "-3.8%"}
{"compound": "CCN(CC)c1ccc2c(C)c(-c3ccc(N)cc3)c(=O)oc2c1", "cytotoxicity": "82.1% (active)"}
{"compound": "CCSc1nnc(NC(=O)C(Cc2ccccc2)n2cccc2)s1", "note": "(stereo not given)", "cytotoxicity": "-0.8%"}
{"compound": "CC[C@@H](C)[C@H](NC(=O)C1CCN(C(=O)[C@@H](NS(=O)(=O)c2ccc(C)cc2)C(C)C)CC1)C(=O)O", "cytotoxicity": "-19.2%"}
{"compound": "Cc1ccc(C#N)c(SCc2cc3c(cc2Cl)OCO3)n1", "cytotoxicity": "2.4%"}
{"compound": "CC(=O)c1cccc(NC(=O)c2cc(C(C)C)on2)c1", "cytotoxicity": "-17.2%"}
{"compound": "CCOc1ccc(-c2nc(N)ncc2-c2ccccc2)c(O)c1", "cytotoxicity": "8.3%"}
{"compound": "c1ccc2c(c1)[nH]c1c(N3CCC4(CC3)OCCO4)ncnc12", "cytotoxicity": "23.3%"}
{"compound": "O=S(=O)(Nc1cccnc1)c1ccc2c(c1)OCCO2", "cytotoxicity": "1.8%"}
{"compound": "COC(=O)CSc1nnc(CCc2nc3ccccc3[nH]2)n1C", "cytotoxicity": "-3.8%"}
{"compound": "CC1CC(c2ccccc2)n2nc(NC(=O)CCc3ccccc3)nc2N1", "note": "(stereo not given)", "cytotoxicity": "3.9%"}
{"compound": "CCc1ccccc1NC(=O)CN(C)C(=O)CN1C(=O)NC2(CCCCCC2)C1=O", "cytotoxicity": "2.1%"}
{"compound": "COc1ccc(-c2noc(CCC(N)=O)n2)cc1OC", "cytotoxicity": "7.2%"}
{"compound": "O=C(NCc1ccccc1)N1CCC(c2nc3ccccc3[nH]2)CC1", "cytotoxicity": "-0.6%"}
{"compound": "CCN(CC)c1ccc(NC(=O)c2cccc(C)c2OC)c(C)c1", "cytotoxicity": "2.9%"}
{"compound": "COc1ccc2cc(CN(Cc3ccco3)C(c3nnnn3C3CCCCC3)C(C)C)c(=O)[nH]c2c1", "note": "(stereo not given)", "cytotoxicity": "1.3%"}
{"compound": "Cc1cc(C(=O)NCCN2CCN(c3cccc(Cl)c3)CC2)n(-c2ccccc2)n1", "cytotoxicity": "60.3% (active)"}
{"compound": "CN(C)c1oc(-c2ccc(OCc3ccc(Cl)cc3)cc2)nc1C#N", "cytotoxicity": "51.7% (active)"}
{"compound": "Cc1ccc(S(=O)(=O)NC(C)C(=O)NC2CCCCCC2)cc1", "note": "(stereo not given)", "cytotoxicity": "1%"}
{"compound": "Brc1ccc(-c2nnc(-c3ccccc3Br)o2)cc1", "cytotoxicity": "-2.3%"}
{"compound": "O=C(NCc1ccco1)c1cnc2n(c1=O)CCS2", "cytotoxicity": "8.6%"}
